# In the supplement of paper PMC8728848:
# The full list was thinned out, with the strongest signals kept by preference.
# B1: Mermaid2 (Stilbonema majum) (protein)
# chain: MGSSHHHHHHSSGLVPRGSHMAASGWLRSPQGTVVKLYRRSLSWSKADEFCKDVDGRLVVDRTADMHLFLIKNVLKEKKSRVWVGLRRTAPHSRTWIWSDGTRQNEDDLNTNLWLRDEPNDAAGEEECALFMYSPWEKAWGLNDYLCRGGCRSYQFICEKGIR
# Legend:
# Test in all cases: glycan array binding signal (z-score within array); higher = stronger binding
# Conditions in all cases: glycan notation: IUPAC condensed, linker removed
# [1] = molecular target: Gal6S(b1-4)GlcNAc6S
# How it was run: (§1)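 Glycan array binding is given as a within-array Z-score, which can be read as non-binding when negative. The arrays, 3228 of them, came from the Consortium for Functional Glycomics database and were retained only where the protein sequence was available. Z-scores were averaged across arrays of the same protein sequence at different concentrations or buffers and across linkers.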
# [2] = molecular target: GalNAc(b1-4)GlcNAc6S
# How it was run: as §1
# [3] = molecular target: GlcNAc(b1-2)Man(a1-3)[GlcNAc(b1-2)Man(a1-6)]Man(b1-4)GlcNAc(b1-4)[Fuc(a1-6)]GlcNAc
# How it was run: as §1
# [4] = molecular target: GlcNAc(b1-2)[GlcNAc(b1-6)]Man(a1-6)[GlcNAc(b1-2)Man(a1-3)]Man(b1-4)GlcNAc(b1-4)GlcNAc
# How it was run: as §1
# [5] = molecular target: GlcNAc(b1-2)[GlcNAc(b1-6)]Man(a1-6)[GlcNAc(b1-2)Man(a1-3)]Man(b1-4)GlcNAc(b1-4)[Fuc(a1-6)]GlcNAc
# How it was run: as §1
# [6] = molecular target: GlcNAc(b1-3)Gal(b1-4)GlcNAc(b1-3)Gal(b1-4)GlcNAc
# How it was run: as §1
# [7] = molecular target: GlcNAc(b1-3)Gal(b1-4)GlcNAc(b1-3)Gal(b1-4)GlcNAc(b1-2)[GlcNAc(b1-3)Gal(b1-4)GlcNAc(b1-3)Gal(b1-4)GlcNAc(b1-6)]Man(a1-6)[GlcNAc(b1-3)Gal(b1-4)GlcNAc(b1-3)Gal(b1-4)GlcNAc(b1-2)Man(a1-3)]Man(b1-4)GlcNAc(b1-4)[Fuc(a1-6)]GlcNAc
# How it was run: as §1
# [8] = molecular target: GlcNAc(b1-3)Gal(b1-4)GlcNAc(b1-3)Gal(b1-4)GlcNAc(b1-3)Gal(b1-4)GlcNAc(b1-2)Man(a1-3)[GlcNAc(b1-3)Gal(b1-4)GlcNAc(b1-3)Gal(b1-4)GlcNAc(b1-3)Gal(b1-4)GlcNAc(b1-2)Man(a1-6)]Man(b1-4)GlcNAc(b1-4)GlcNAc
# How it was run: as §1
# [9] = molecular target: GlcNAc(b1-3)Gal(b1-4)GlcNAc(b1-6)[GlcNAc(b1-3)]Gal(b1-4)GlcNAc
# How it was run: as §1
# [10] = molecular target: GlcNAc(b1-4)GlcNAc(b1-4)GlcNAc
# How it was run: as §1
# [11] = molecular target: Man(a1-2)Man(a1-6)[Man(a1-3)]Man(a1-6)[Man(a1-2)Man(a1-2)Man(a1-3)]Man(b1-4)GlcNAc(b1-4)GlcNAc
# How it was run: as §1
# [12] = molecular target: Man(a1-3)[Man(a1-6)]Man(a1-6)[Man(a1-2)Man(a1-3)]Man(b1-4)GlcNAc(b1-4)GlcNAc
# How it was run: as §1
# [13] = molecular target: Man(b1-4)GlcNAc
# How it was run: as §1
# [14] = molecular target: Neu5Ac(a2-3)Gal(b1-3)GlcNAc(b1-2)Man
# How it was run: as §1
# [15] = molecular target: Neu5Ac(a2-3)Gal(b1-3)[Fuc(a1-4)]GlcNAc
# How it was run: as §1
# [16] = molecular target: Neu5Ac(a2-3)Gal(b1-3)[Fuc(a1-4)]GlcNAc(b1-3)Gal(b1-4)[Fuc(a1-3)]GlcNAc
# How it was run: as §1
# [17] = molecular target: Neu5Ac(a2-3)Gal(b1-4)GlcNAc(b1-3)Gal
# How it was run: as §1
# [18] = molecular target: Neu5Ac(a2-3)Gal(b1-4)GlcNAc(b1-6)[Gal(b1-3)]GalNAc
# How it was run: as §1
# [19] = molecular target: Neu5Ac(a2-6)Gal(b1-4)Glc
# How it was run: as §1
# [20] = molecular target: Neu5Ac(a2-6)Gal(b1-4)GlcNAc(b1-2)Man(a1-3)[Man(a1-6)]Man(b1-4)GlcNAc(b1-4)GlcNAc
# How it was run: as §1
# [21] = molecular target: Neu5Ac(a2-6)Gal(b1-4)GlcNAc(b1-2)Man(a1-6)[Gal(b1-4)GlcNAc(b1-2)Man(a1-3)]Man(b1-4)GlcNAc(b1-4)GlcNAc
# How it was run: as §1
# [22] = molecular target: Neu5Ac(a2-6)Gal(b1-4)GlcNAc(b1-3)Gal(b1-4)GlcNAc
# How it was run: as §1
# [23] = molecular target: Neu5Ac(a2-6)Gal(b1-4)GlcNAc(b1-3)Gal(b1-4)GlcNAc(b1-3)GalNAc
# How it was run: as §1
# [24] = molecular target: Neu5Ac(a2-8)Neu5Ac(a2-3)Gal(b1-3)GalNAc(b1-4)[Neu5Ac(a2-3)]Gal(b1-4)Glc
# How it was run: as §1
# [25] = molecular target: Neu5Ac9Ac(a2-3)Gal(b1-4)GlcNAc
# How it was run: as §1
# [26] = molecular target: Neu5Gc(a2-3)Gal(b1-3)GlcNAc
# How it was run: as §1
# [27] = molecular target: Neu5Gc(a2-3)Gal(b1-4)GlcNAc(b1-3)Gal(b1-4)GlcNAc(b1-2)Man(a1-3)[Neu5Gc(a2-3)Gal(b1-4)GlcNAc(b1-3)Gal(b1-4)GlcNAc(b1-2)Man(a1-6)]Man(b1-4)GlcNAc(b1-4)GlcNAc
# How it was run: as §1
# [28] = molecular target: Neu5Gc(a2-3)Gal(b1-4)[Fuc(a1-3)]GlcNAc
# How it was run: as §1
binder,measurement,setting,value
B1,glycan array binding signal (z-score),[1],-0.12
same,glycan array binding signal (z-score),[2],4.64
same,glycan array binding signal (z-score),[3],0.316
same,glycan array binding signal (z-score),[4],-0.776
same,glycan array binding signal (z-score),[5],-0.217
same,glycan array binding signal (z-score),[6],-0.357
same,glycan array binding signal (z-score),[7],0.522
same,glycan array binding signal (z-score),[8],-0.346
same,glycan array binding signal (z-score),[9],-0.719
same,glycan array binding signal (z-score),[10],0.454
same,glycan array binding signal (z-score),[11],-0.4
same,glycan array binding signal (z-score),[12],0.111
same,glycan array binding signal (z-score),[13],5.41
same,glycan array binding signal (z-score),[14],-0.619
same,glycan array binding signal (z-score),[15],-0.173
same,glycan array binding signal (z-score),[16],3.06
same,glycan array binding signal (z-score),[17],-0.777
same,glycan array binding signal (z-score),[18],6.1
same,glycan array binding signal (z-score),[19],-0.397
same,glycan array binding signal (z-score),[20],-0.03
same,glycan array binding signal (z-score),[21],-0.551
same,glycan array binding signal (z-score),[22],-0.49
same,glycan array binding signal (z-score),[23],-0.709
same,glycan array binding signal (z-score),[24],-0.435
same,glycan array binding signal (z-score),[25],-0.505
same,glycan array binding signal (z-score),[26],-0.34
same,glycan array binding signal (z-score),[27],-0.883
same,glycan array binding signal (z-score),[28],3.71
